# Data reported in PubChem BioAssay.
# Calls of active or inactive are those of the source. Unless noted, the rule behind the calls is not given here.
# Experiments:
# [1] = compound effects on lung adenocarcinoma cell viability – A549, calcein-AM fluorescence, 48 h, basal, profiling panel (AID 1162); conditions: higher = more signal; note: test concentration not given here
# [2] = compound effects on differentiated 3T3-L1 adipocyte viability – cell-based, 3T3-L1 adipocytes, calcein-AM fluorescence, 48 h, basal, profiling panel (AID 1163); conditions: 3T3-L1 adipocytes viability, higher = more signal; note: test concentration not given here
# [3] = compound effects on hepatocellular carcinoma cell viability – HepG2, calcein-AM fluorescence, 48 h, basal, profiling panel (AID 1164); conditions: higher = more signal; note: test concentration not given here
# [4] = compound effects on multiple myeloma cell viability – MM1S, calcein-AM fluorescence, 48 h, basal, profiling panel (AID 1165); conditions: higher = more signal; note: test concentration not given here
# [5] = calcein-AM signal in unstimulated myeloma cells – cell-based, calcein-AM fluorescence, 48 h, PK04 Diversity Set, profiling panel (AID 1166); conditions: RPMI8226 myeloma viability, higher = more signal;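 note: cells grown under basal conditions without added stimulus; test concentration not given here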
# [6] = JC-1 mitochondrial signal, unstimulated HepG2 cells – cell-based, JC-1 fluorescence, 24 h, 100 nL compound, profiling panel (AID 1167); conditions: HepG2 mitochondrial potential, higher = more signal; note: test concentration not given here
# [7] = JC-1 mitochondrial signal, unstimulated adipocytes – cell-based, JC-1 fluorescence, 3T3-L1 adipocytes, 24 h, 100 nL compound, profiling panel (AID 1168); conditions: JC-1 mitochondrial fluorescence, higher = more signal, called active from +8 up or from −8 down; note: test concentration not given here
# [8] = JC-1 mitochondrial signal, unstimulated myeloma cells – cell-based, JC-1 fluorescence, RPMI8226, 24 h, 100 nL compound, profiling panel (AID 1169); conditions: JC-1 mitochondrial potential fluorescence, higher = more signal; note: test concentration not given here
# [9] = JC-1 mitochondrial signal, unstimulated MM1S myeloma – cell-based, JC-1 fluorescence, 24 h, 100 nL compound, profiling panel (AID 1170); conditions: MM1S mitochondrial potential, higher = more signal; note: test concentration not given here
# [10] = resazurin metabolic signal in A549 cells – cell-based, resazurin fluorescence, 24 h, PK04 Diversity Set, profiling panel (AID 1171); conditions: A549 viability, higher = more signal, called active from +8 up or from −8 down; note: test concentration not given here
# [11] = resazurin metabolic signal in HepG2 cells – cell-based, resazurin fluorescence, 24 h, PK04 Diversity Set, profiling panel (AID 1172); conditions: HepG2 viability, higher = more signal; note: test concentration not given here
# [12] = budding yeast growth changes without added modifier – OD600, strain BY4716, 24 h, basal condition, primary screen (AID 1173); conditions: S. cerevisiae BY4716 growth, OD600, 24 h; higher = more signal, called active from +8 up or from −8 down
# [13] = viability profiling in MM1S myeloma cells – cell-based, resazurin fluorescence, basal, 24 h, PK04 Diversity Set, profiling panel (AID 1174); conditions: higher = more signal, called active from +8 up or from −8 down; note: test concentration not given here
# [14] = target: Dihydroorotate dehydrogenase (quinone), mitochondrial (Plasmodium falciparum (isolate 3D7)) (UniProt Q08210); assay: inhibition of P. falciparum DHODH – biochemical, C-terminal His tag, absorbance 600 nm, primary screen (AID 1175); conditions: PfDHODH enzyme, DCIP absorbance 600 nm; higher = more signal, called active from +8 up or from −8 down;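 note: recombinant parasite enzyme with a five histidine tag at its C terminus; test concentration not given here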
# [15] = inhibition of PAO1 biofilm formation – strain PAO1, LB-PBS medium, absorbance 600 nm, primary screen (AID 1176); note: test concentration not given here; conditions: P. aeruginosa PAO1 growth/biofilm, A600, 12 h; higher = more signal
# [16] = growth modulation of vineyard yeast isolate – strain RM11-1a, OD600, basal, 24 h, primary screen (AID 1177);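 note: cultures grown under basal conditions with no added stressor; test concentration not given here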; conditions: S. cerevisiae RM11-1a growth, OD600, 24 h; higher = more signal, called active from +8 up or from −8 down
# [17] = growth of efflux-deficient E. coli DRC39 – strain DRC39, OD650, 24 h, E. coli filamentation inducers, primary screen (AID 1178);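 note: growth measured as culture turbidity by optical density at 650 nm; test concentration not given here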; conditions: E. coli DRC39 acrAB, higher = more signal, called active from +8 up or from −8 down
# [18] = growth of efflux-deficient E. coli DRC39 – strain DRC39, OD650, 48 h, E. coli filamentation inducers, primary screen (AID 1179);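 note: screen aims at cell division blockers that make cells filament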; conditions: E. coli DRC39 delta-acrAB growth, higher = more signal, called active from +8 up or from −8 down
# [19] = viability profiling in RPMI8226 myeloma cells – cell-based, resazurin fluorescence, basal, 24 h, PK04 Diversity Set, profiling panel (AID 1180); conditions: higher = more signal;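 note: RPMI8826 multiple myeloma cell line at 5000 cells per well; test concentration not given here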
# [20] = target: E3 ubiquitin-protein ligase XIAP (Homo sapiens) (UniProt P98170); assay: small molecules binding XIAP protein – biophysical, small-molecule microarray, fluorescence 635 nm, primary screen (AID 1181); conditions: higher = more signal;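 note: score merges 667 nm emission and signal to noise over triplicate slides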
# Chain of E3 ubiquitin-protein ligase XIAP (Homo sapiens) (P98170 whole entry, looked up): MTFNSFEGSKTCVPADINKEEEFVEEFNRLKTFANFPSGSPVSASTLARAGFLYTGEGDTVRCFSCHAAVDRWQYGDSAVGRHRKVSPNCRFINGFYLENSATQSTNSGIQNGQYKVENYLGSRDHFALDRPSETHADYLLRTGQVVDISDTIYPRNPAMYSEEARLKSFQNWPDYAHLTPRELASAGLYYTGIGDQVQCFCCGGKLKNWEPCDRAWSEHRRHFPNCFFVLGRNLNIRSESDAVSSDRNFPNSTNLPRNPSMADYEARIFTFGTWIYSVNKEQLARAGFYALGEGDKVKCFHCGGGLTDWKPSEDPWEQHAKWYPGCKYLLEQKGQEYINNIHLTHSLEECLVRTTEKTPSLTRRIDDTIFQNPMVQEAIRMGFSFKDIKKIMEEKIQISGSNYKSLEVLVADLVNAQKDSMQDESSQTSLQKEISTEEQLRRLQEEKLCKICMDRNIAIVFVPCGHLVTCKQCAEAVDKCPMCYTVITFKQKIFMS
# Chain of Dihydroorotate dehydrogenase (quinone), mitochondrial (Plasmodium falciparum (isolate 3D7)) (Q08210 whole entry, looked up): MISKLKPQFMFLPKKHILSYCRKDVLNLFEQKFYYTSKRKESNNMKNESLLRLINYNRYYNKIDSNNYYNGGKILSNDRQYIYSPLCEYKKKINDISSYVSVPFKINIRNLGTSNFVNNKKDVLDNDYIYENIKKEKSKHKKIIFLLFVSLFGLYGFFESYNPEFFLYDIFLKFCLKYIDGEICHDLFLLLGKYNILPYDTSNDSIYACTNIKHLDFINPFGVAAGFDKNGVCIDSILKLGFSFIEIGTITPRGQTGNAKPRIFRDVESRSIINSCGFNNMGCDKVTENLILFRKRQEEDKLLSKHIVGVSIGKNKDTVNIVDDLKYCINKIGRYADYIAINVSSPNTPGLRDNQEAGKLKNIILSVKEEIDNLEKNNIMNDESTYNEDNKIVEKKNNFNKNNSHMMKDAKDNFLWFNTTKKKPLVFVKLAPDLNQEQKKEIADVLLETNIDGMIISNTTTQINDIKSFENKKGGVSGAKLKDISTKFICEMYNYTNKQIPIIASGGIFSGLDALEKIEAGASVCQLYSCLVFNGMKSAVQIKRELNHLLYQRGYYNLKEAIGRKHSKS
SMILES,z-score [1],z-score [2],z-score [3],z-score [4],z-score [5],z-score [6],z-score [7],z-score [8],z-score [9],z-score [10],z-score [11],z-score [12],z-score [13],composite z-score [14],z-score [15],z-score [16],z-score [17],z-score [18],z-score [19],composite z-score [20]
CCCCN1CC=CC23O[C@@H]4/C=C\CCCOC(=O)C4[C@H]2C(=O)N(CCO)[C@@H]3C1=O (stereo not given in full),-0.129,1.63,-0.0509,1.04,-0.711,-0.415,0.0794 (inactive),0.378,1.39,-0.688 (inactive),-1.03,0.291 (inactive),0.294 (inactive),0.538 (inactive),-0.221 (inactive),0.507 (inactive),-0.088 (inactive),-0.389 (inactive),0.0725,0.0537
Cc1ccc(S[C@]2(C(=O)NC(C)C)CC(=O)N(Cc3cc(C(F)(F)F)cc(C(F)(F)F)c3)[C@@H]2c2ccc(CO)cc2)cc1,0.15,-0.312,-0.286,0.395,0.392,-0.387,-0.5 (inactive),-0.555,-0.129,0.271 (inactive),-0.489,-1.33 (inactive),0.528 (inactive),-1.06 (inactive),0.31 (inactive),-0.656 (inactive),-0.0813 (inactive),-0.229 (inactive),0.483,-0.0125
CC(c1ccccc1)C(O)C1C=CC2C(=O)N(C)C(=O)C2N1Nc1ccccc1 (stereo not given),-0.227,-0.856,0.36,-2.65,-0.435,-0.624,-0.83 (inactive),0.446,-0.527,-0.183 (inactive),-0.705,-0.0181 (inactive),-1.27 (inactive),-0.475 (inactive),0.944 (inactive),-0.0455 (inactive),-1.12 (inactive),-0.374 (inactive),-1.1,-0.0654
C=CC[C@@]1(C(=O)NCCCOC)N=C(c2ccc(OCCCO)cc2)O[C@@H]1c1ccccc1N=[N+]=[N-],1.42,0.0373,-0.465,-1.06,0.241,1.62,0.863 (inactive),-0.178,-0.917,0.2 (inactive),1.06,-0.537 (inactive),-0.394 (inactive),1.05 (inactive),-0.814 (inactive),0.464 (inactive),0.868 (inactive),1.43 (inactive),-0.137,0.598
CCCC[C@@H](O)C1=C(COc2ccccc2)C[C@H]2C(=O)N(Cc3ccccc3)C(=O)[C@H]2[C@H]1CO,0.553,-0.0277,0.913,-0.189,0.0172,1.17,0.0746 (inactive),-1.06,-0.172,-0.0959 (inactive),-0.78,-1.66 (inactive),-0.857 (inactive),-4.48 (inactive),-0.508 (inactive),0.743 (inactive),-0.0552 (inactive),0.218 (inactive),-0.301,-0.0118
CCCNC(=O)[C@@]1(Sc2ccc(C)cc2)CC(=O)N(C2Cc3ccccc3C2)[C@@H]1c1ccc(CO)cc1I,0.877,0.331,0.544,-1.54,-1.85,-0.574,-0.0979 (inactive),-0.778,-0.987,0.309 (inactive),-0.463,-2.31 (inactive),-1.67 (inactive),-0.141 (inactive),0.518 (inactive),-0.564 (inactive),0.599 (inactive),-0.0019 (inactive),-1.55,-0.0286
CCOC(=O)C[C@H]1[C@H](OC(=O)c2cc3ccccc3oc2=O)[C@@H](NC(=O)CC(C)C)c2cc(OCCCO)ccc2N1C(=O)c1ccc2ccccc2n1,-0.326,-0.166,0.311,-0.18,0.156,-0.858,-0.415 (inactive),-0.272,-0.692,-0.103 (inactive),-0.792,0.738 (inactive),-0.043 (inactive),0.544 (inactive),0.555 (inactive),1.44 (inactive),-0.463 (inactive),-0.416 (inactive),-0.493,-0.102
CC[C@@H]1C=C(C(=O)O)[C@H](c2ccccc2)N1S(=O)(=O)c1ccc(C)cc1,-0.71,-1.48,-1.22,-0.0502,-0.674,-0.93,-0.703 (inactive),0.77,-0.76,-0.687 (inactive),-0.791,0.34 (inactive),-1.17 (inactive),-0.95 (inactive),0.16 (inactive),-1.02 (inactive),-0.666 (inactive),-0.135 (inactive),-1.54,-0.0663
CC(C)C(CO)N1C(=O)[C@@H]2C3C(=O)OCCC/C=C\[C@H]3OC23C=CCN(c2ccc4ccccc4c2)C(=O)[C@@H]13 (stereo not given in full),-0.0401,-0.0738,-0.131,0.292,0.457,-0.0404,-0.0718 (inactive),0.0134,-0.332,-0.525 (inactive),-0.507,0.267 (inactive),-0.235 (inactive),-0.42 (inactive),-0.292 (inactive),-0.259 (inactive),-0.275 (inactive),-0.24 (inactive),-0.344,0.683
[N-]=[N+]=NCc1ccccc1C[C@@]1(C(N)=O)N=C(c2ccc(OCCCO)cc2)O[C@@H]1c1ccccc1,-0.914,0.0779,-1.94,-3.04,-2.88,-0.864,-0.262 (inactive),-1.22,-0.301,-1.08 (inactive),0.0565,-0.165 (inactive),-1.22 (inactive),-0.239 (inactive),0.563 (inactive),0.115 (inactive),0.0937 (inactive),-1.12 (inactive),-1.37,-0.11
COC(=O)C1=CC(CCCO)=CC(c2cccs2)N(Cc2cccc(OC(F)(F)F)c2)C=C1C(=O)OC (stereo not given),-0.855,0.543,0.896,-2.69,-3.76,0.996,0.000649 (inactive),-0.786,-0.512,-0.257 (inactive),-0.872,-0.487 (inactive),-1.46 (inactive),-3.05 (inactive),0.82 (inactive),0.0036 (inactive),0.581 (inactive),0.153 (inactive),-1.16,-0.0756
CC1CC/C=C\[C@H]2OC34C=CCN(c5ccc(Cl)cc5)C(=O)[C@H]3N(C(C)CO)C(=O)[C@]4(C)C2C(=O)O1 (stereo not given in full),0.924,-0.761,1.24,1.31,0.37,0.807,-0.29 (inactive),-0.0845,-0.723,0.0378 (inactive),0.66,-0.876 (inactive),0.535 (inactive),0.291 (inactive),-0.428 (inactive),0.33 (inactive),1.31 (inactive),1.48 (inactive),0.555,0.3
